Assay outcomes from PubChem BioAssay.
A selection: hits, their analogues and other compounds. The true share with any hit is near 4.8%.
NR1D1 modulator = modulates human Rev-erb alpha binding to DNA; Rev-erbα–FITC-DNA binding, fluorescence polarization, 90 min; activity, % at 10 µM; actives 0.79% (n = 370,000); AID 1259318;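 active = activity above about 14%, limit read from the data; passing the limit was not always enough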;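 note: 0% = DMSO wells with 35 nM protein and 100% = DMSO wells with 750 nM protein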
DAX1 inh-1 = DAX1 (NR0B1) inhibition, primary screen. HEK293T StAR-luciferase reporter, SF-1/DAX-1 repression relief. inhibition, % at 6.8 µM. actives 1.1% (n = 370,000);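 active = inhibition above the mean over all tested compounds plus 3 SD, cut at about 3.6% in these data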;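 note: 0% = DAX-1 cells with DMSO and 100% = cells lacking DAX-1 with DMSO; higher inhibition means more luminescence from relief of DAX-1 repression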
ssDAF12 agonist = S. stercoralis DAF-12 activation, primary screen | activation, % at 6.8 µM | HEK293 ssDAF-12/GRIP1 lit1-tk-luc reporter, luminescence; % of 3 µM dafachronic acid response | actives 1% (n = 370,000);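 active = activation above the mean over all tested compounds plus 3 SD, cut at about 0.9% in these data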;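 note: 0% = DMSO-only wells and 100% = 3 µM delta7-dafachronic acid wells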
hgDAF12 agonist = agonists of H. glycines DAF-12 nuclear receptor | HEK293 GAL4-hgDAF12 UAS-luciferase reporter, agonist luminescence; normalized to butyrate control | activation, % at 6.8 µM | actives 1.8% (n = 370,000);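 active = activation above a cutoff set at the mean of all screened compounds plus 3 SD, cut at about 10% in these data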;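 note: 0% = DMSO wells and 100% = sodium butyrate wells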
hcDAF12 agonist = activates DAF-12 receptor from parasite H. contortus. actives 1.4% (n = 370,000). HEK293 hcDAF-12 lit1-tk-luc reporter, luminescence; 0% DMSO, 100% Δ7-dafachronic acid. activation, % at 6.8 µM;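 active = activation above the mean of all tested compounds plus 3 SD, cut at about 5.5% in these data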;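 note: 100% = response to 3 µM Δ7-dafachronic acid high control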
DAX1 inh-2 = inhibits human nuclear receptor DAX1. P51843. HEK293 Gal4-DAX1 luciferase reporter, luminescence. inhibition, % at 6.75 µM. actives 0.99% (n = 340,000). AID 504766;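 active = inhibition above the mean over all tested compounds plus 3 SD, cut at about 4.2% in these data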;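 note: 0% = DAX1-transfected cells with DMSO and 100% = empty-vector control cells with DMSO; inhibition shows as a rise in luminescence from relieved DAX1 repression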
Target sequence (P51843 207-470 limits assumed): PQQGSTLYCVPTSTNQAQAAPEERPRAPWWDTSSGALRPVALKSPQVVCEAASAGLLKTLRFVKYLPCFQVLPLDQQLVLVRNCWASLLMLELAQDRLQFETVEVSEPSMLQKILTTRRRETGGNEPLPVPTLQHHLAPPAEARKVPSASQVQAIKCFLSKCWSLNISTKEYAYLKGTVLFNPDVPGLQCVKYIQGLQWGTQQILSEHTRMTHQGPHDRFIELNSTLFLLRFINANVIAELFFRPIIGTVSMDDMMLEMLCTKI
DAX1 inh confirm = confirmation of human DAX1 (NR0B1) inhibitors; shares compounds with DAX1 inh-1; HEK293T StAR-promoter luciferase reporter, SF-1/DAX-1 repression; inhibition, % at 6.8 µM; actives 87% (n = 2,400); AID 652134;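 active = inhibition above the average of every tested compound plus 3 SD, cut at about 3.8% in these data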;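 note: 0% = DAX-1 cells with DMSO and 100% = no DAX-1 control cells with DMSO; active compounds raise luminescence by relieving repression of the StAR reporter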
Target sequence (P51843 whole entry, looked up): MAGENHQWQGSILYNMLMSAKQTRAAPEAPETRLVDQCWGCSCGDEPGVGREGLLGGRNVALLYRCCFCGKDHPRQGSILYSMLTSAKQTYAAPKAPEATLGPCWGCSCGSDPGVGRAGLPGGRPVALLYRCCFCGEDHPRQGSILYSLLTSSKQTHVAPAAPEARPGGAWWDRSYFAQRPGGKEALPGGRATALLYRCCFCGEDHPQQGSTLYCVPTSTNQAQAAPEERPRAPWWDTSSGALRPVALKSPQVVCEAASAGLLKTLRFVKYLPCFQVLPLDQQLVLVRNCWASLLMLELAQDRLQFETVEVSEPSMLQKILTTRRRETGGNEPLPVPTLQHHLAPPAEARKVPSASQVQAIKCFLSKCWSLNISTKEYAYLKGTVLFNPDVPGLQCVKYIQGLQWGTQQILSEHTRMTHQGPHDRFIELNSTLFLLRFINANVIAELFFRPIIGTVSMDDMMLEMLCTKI
SF1 mutant ctr = counter-screen for DAX1 inhibitors: nonselective inhibitors with SF-1 AF2 mutant; HEK293 StAR-luciferase, luminescence; AID 652136; inhibition, % at 6.8 µM; actives 78% (n = 2,400); shares compounds with DAX1 inh-1;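 active = inhibition above the mean of all tested compounds plus 3 SD, cut at about 3% in these data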;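 note: 0% = DAX-1 transfected cells with DMSO and 100% = cells without DAX-1 with DMSO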
* marks the source's active call; other numbers are inactive results; / = not tested or not shown.

SMILES | NR1D1 modulator | DAX1 inh-1 | ssDAF12 agonist | hgDAF12 agonist | hcDAF12 agonist | DAX1 inh-2 | DAX1 inh confirm | SF1 mutant ctr
CCOc1ccccc1CN1CCN(CC2CC2)CC1CCO (stereo not given) | -4 | 0 | -2 | 0 | 0 | -1 | / | /
O=S(=O)(c1ccc(CN2CCOCCOCCN(Cc3ccc(S(=O)(=O)C(F)(F)F)cc3)CCOCC2)cc1)C(F)(F)F | -1 | / | -2 | -4 | -4 | / | / | /
COc1ccc(Cn2cc(CN3CC(N4CCN(C5CCN(C)CC5)CC4)CS3(=O)=O)nn2)cc1 (stereo not given) | -8 | 7.6* | -1 | -1 | 0 | / | 2 | -1
CCOC1=C2[C@H](c3ccccc3)N(S(=O)(=O)c3ccc(C)cc3)[C@H](C(C)C)[C@H]2C(C#N)(C#N)C(C#N)(C#N)C1 | -1 | -1 | -1 | 1 | -1 | / | / | /
CCOc1cc(/C=N/NC(=O)c2ccccn2)ccc1OC(=O)c1ccc(F)cc1 | -1 | 6.1* | 0 | 9 | 1 | 1 | 2 | 4.7*
Cc1ccc(-c2nnc(SCC(=O)Nc3ccc4c(c3)OCCO4)n2-c2ccc(Cl)cc2)cc1 | -1 | 1 | -1 | -2 | -2 | / | / | /
O=c1cc(-c2ccccc2)oc2cc(O)c(O)c(O)c12 | -12 | 5.5* | -1 | 10 | 4 | 2 | 9.6* | 5.1*
COc1ccc(S[C@]2(C(=O)N3CCN(C(C)=O)CC3)CC(=O)N[C@@H]2c2ccc(OC)cc2)cc1 | -2 | 0 | -1 | -1 | 0 | / | / | /
Cc1cc(C(=O)Nc2ccc3c(c2)OCO3)no1 | -4 | 7.8* | 0 | 10 | 5 | 1 | 9.1* | 7.5*
COc1ccc(/C(N)=N/OC(=O)C2CCCCC2)cc1 | -2 | 5.9* | 0 | 9 | 0 | 1 | 8.9* | 5.8*
CC(=O)N1CCN(C(=O)c2oc3ccccc3c2C)CC1 | 4 | 5.3* | -1 | 1 | 2 | 1 | 3 | 3.7*
O=C(Nc1ccc2c(c1)OCCO2)c1ccc(Br)s1 | -2 | 5.9* | 1.5* | 12* | 5.8* | -2 | 14* | 5.6*
Cc1ccc(NC(=O)c2cncc(Br)c2)nc1 | -2 | 4.5* | -1 | 8 | 2 | 2 | 5.8* | 6.3*
CN1CCC(N2CCN(C3CN(Cc4cn(Cc5ccc(F)cc5)nn4)S(=O)(=O)C3)CC2)CC1 (stereo not given) | -3 | 3 | -1 | 4 | -1 | / | / | /
Cc1nc2cc(NC(=O)Nc3nccs3)ccc2n1C | 1 | 4.6* | 0 | 11* | 4 | 1 | 15* | 8.5*
COc1cc(C(=O)N=c2sc3ccccc3n2C)cc(OC)c1OC | -3 | 0 | -1 | -2 | -2 | -2 | / | /
Cc1cccc(C)c1-n1nnnc1C1c2ccccc2C(=O)N1C1CC1 (stereo not given) | 3 | 4.9* | -1 | 0 | 0 | / | -2 | -1
O=C(Nc1ccc(NC(=O)C2CC2)nc1)c1ccccn1 | -2 | 3 | 0 | 10 | 3 | 0 | / | /
COc1ccc2nc(N3CCN(C(=O)C4COc5ccccc5O4)CC3)sc2c1 (stereo not given) | -4 | 7.1* | -1 | 10 | 2 | 0 | 11* | 5.5*
Cc1ccnc(NC(=O)c2cccc(S(=O)(=O)N3CCN(c4ccccc4)CC3)c2)c1 | -6 | 13* | 0 | 10 | 5 | -1 | 4.0* | 3
O=C(NNC1CC(=O)N(c2ccc(Cl)cc2)C1=O)c1ccccc1Cl (stereo not given) | 1 | -1 | -1 | 3 | 3 | 0 | / | /
Cc1ccccc1S(=O)(=O)/N=C(/Nc1nc2ccccc2s1)c1ccccc1 | 12 | 5.5* | 0 | 11* | 2 | 0 | 3.8* | 4.1*
CN(C)c1cccc(/C=C2\CC3(OC(=O)c4ccco4)CCCN2C3)c1 (stereo not given) | 1 | -1 | -2 | 0 | -1 | / | / | /
CC(C)(C)c1ccc(C(=O)NC(=S)N2CCOCC2)cc1 | 1 | 7.0* | 0 | 13* | 3 | 4 | 8.8* | 3.4*
CC(C)N(c1cc(=O)nc2ccccn12)C(C)C | -5 | 0 | -1 | 0 | 2 | / | / | /
SMILES | NR1D1 modulator | DAX1 inh-1 | ssDAF12 agonist | hgDAF12 agonist | hcDAF12 agonist | DAX1 inh-2 | DAX1 inh confirm | SF1 mutant ctr
O=C(CSc1nc2c([nH]c3ccccc32)c(=O)n1-c1cccc(Cl)c1)N1CCOCC1 | -14 | -1 | -1 | -1 | 3 | 0 | / | /
CC(=O)Nc1cnc(-c2ccc3c(c2)OCO3)cn1 | 2 | 4.8* | 0 | 12* | 5 | / | 9.0* | 5.7*
O=C1c2ccccc2C2Cc3nnccc3CN12 (stereo not given) | 4 | 1 | -1 | 2 | 0 | / | / | /
CCCCCCCCN1C(=O)[C@@H](CC(=O)NCc2cccc(C(F)(F)F)c2)C[C@@]2(C(=O)OC)C1=C[C@H](COCc1ccccc1)O[C@@H]2C | 10 | -2 | -1 | -2 | 0 | / | / | /
CCc1nnn2c1Cn1c3ccccc3c(=O)n1[C@@H](C)C2 | 2 | 0 | -1 | -4 | 0 | / | / | /
CSc1ccc(C2C(C(=O)c3ccco3)=C(O)C(=O)N2c2nnc(SC)s2)cc1 (stereo not given) | 5 | 6.4* | -1 | 12* | 4 | -1 | 3 | 3.1*
CC(=O)c1cc(-c2ccccc2)n(CC(=O)NCc2ccc(F)cc2)c1C | -2 | -1 | -1 | -1 | -3 | / | / | /
Cc1nn2c(=O)cc(COC(=O)c3c(F)cccc3Cl)nc2s1 | 1 | 8.6* | 0 | 8 | 1 | 2 | 6.4* | 6.2*
O=C(NCC(=O)N(c1ccccc1)C(C(=O)NC1CCCC1)c1cccnc1)c1ccco1 (stereo not given) | -4 | 1 | -1 | -1 | 0 | 0 | / | /
O=C(NCCc1ccc(F)cc1)c1ccc2c(=O)n3c(nc2c1)CCC3 | 2 | 6.3* | 1 | 7 | 4 | 1 | 2 | 3.4*
CCCC[C@H]1C2CC(OC(=O)Nc3ccc(F)cc3)C(C2)[C@H]2CCCCN21 (stereo not given in full) | 2 | -1 | 0 | 0 | -1 | / | / | /
COc1ccc(/C(N)=N/OC(=O)C2CCCCC2)cc1OC | 3 | 6.0* | -1 | 6 | 1 | 2 | 4 | 3.6*
CCCc1c(Cc2cccc(F)c2)ncn1Cc1cccc(-c2ccccc2)c1 | -6 | 0 | -1 | 1 | -1 | / | / | /
COc1ccc(-c2cc(-c3nnc(SCC(=O)Nc4cccc(Cl)c4C)n3N)[nH]n2)cc1 | -1 | -1 | 0 | -1 | -4 | / | / | /
CC1CCN(C(=O)CNC(=O)c2ccc(Br)o2)CC1 | 7 | 4.9* | 0 | 9 | 5 | 2 | 3 | 2
Cc1ccc2oc(C(=O)NCCCN3CCOCC3)c(C)c2c1 | -7 | 6.6* | 0 | 11* | 5 | 3 | 8.9* | 7.6*
